Compound activity: PubChem, National Center for Advancing Translational Sciences (NCATS)
Mito fusion act = blocks mitochondrial division or promotes mitochondrial fusion; S. cerevisiae fusion-defective mutant growth rescue, CellTiterGlo 48 h; Potency, µM (doses to about 46.1 µM), without a hit: at the top dose growth rescue (activation), usual class: activators; 320,000 compounds, 0.23% hits; further: % of control where 0% means no effect; nearly all actives have a fitted effect of over 45% in size
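Yeast fusion mutant, YPEG (non-fermentable carbon), compound, 48 h at 37C non-permissive; CellTiterGlo added, 10 min RT, luminescence read. Rescued growth = division inhibition.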
FUS yeast rescue = FUS proteinopathy suppression in yeast; S. cerevisiae FUS-expressing, growth rescue, OD600, 24 h; Potency, µM (titrated, usually from 76.6 µM), most hits filed as activators; 390,000 compounds, 0.24% hits;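 further: plate controls were DMSO vehicle for no effect and reference control for full effect; nearly all actives have a fitted effect of over 55% in size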
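Absorbance at 600 nm, taken 24hr after compound addition, measured rescue of FUS-yeast growth at 30C. Induction used 2% galactose with seeding at OD 0.005. Controls: CP55940 from 92uM final, DMSO only.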
aSyn rescue = inhibitors of alpha-synuclein toxicity in yeast; Yeast expressing alpha-synuclein, growth rescue, BacTiter-Glo, 24 h; Potency, µM (top dose mostly 46.1 µM), without a hit: at the top dose growth rescue (activation), actives largely listed as activators; 370,000 compounds, 0.14% hits; AID 652106; further: % of control where 0% means no effect; nearly all actives have a fitted effect of over 65% in size
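Readout is rescue of growth in alpha-synuclein-expressing yeast, so inhibitors of toxicity appear as activators. Growth after 24 hr at 30 deg C in galactose medium is quantified by luminescence.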
TDP-43 yeast inh = inhibitors of TDP-43 toxicity in yeast. TDP-43 expressing yeast growth rescue, BacTiter-Glo, 24 h. AID 652104. 410,000 compounds, 1.8% hits. Potency, µM (doses to about 46.1 µM), inactives show at the highest dose growth rescue (activation), most hits filed as activators; further: % of control where 0% means no effect; nearly all actives have a fitted effect of over 50% in size
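In this qHTS, compounds that restore growth of yeast expressing TDP-43 appear as activators. Cells (OD600=0.02, galactose medium, raffinose-pregrown) are incubated with compound 24 hr at 30 deg C and growth is quantified by BacTiter-Glo.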
Abeta yeast res = compounds reversing amyloid beta toxicity in yeast. yeast expressing A-beta42, growth rescue, OD600, 48 h; response scale: 0% DMSO, 100% iron-clioquinol control. Potency, µM (highest dose often 46.1 µM), hits mostly activators. 410,000 compounds, 0.063% hits. AID 1347071; further: nearly all actives have a fitted effect of over 55% in size
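Growth rescue measured by 600 nm absorbance after 48 h yeast culture at 30 C with compound. Values normalized between DMSO and an equimolar ferric chloride plus clioquinol control.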
AT treatment = potential ataxia-telangiectasia treatments restoring KAP-1 phosphorylation; F2112 A-T fibroblasts, KAP-1 phosphorylation AlphaLISA; neocarzinostatin DNA damage 30 min before lysis; Potency, µM (highest dose often 57.5 µM), for the others: top-dose activation, most hits filed as activators; 320,000 compounds, 0.19% hits; further: % of control where 0% means no effect; nearly all actives have a fitted effect of over 45% in size
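ATM-like activity read as KAP-1 phosphorylation via AlphaLISA donor/acceptor antibody pairs after lysis and 6 hr at 25C. Cells were ATM-null patient fibroblasts (F2112, hTERT), dosed 60 min, then exposed to the DSB inducer NCS for 30 min.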
Numbers without * were called inactive; i = inactive; ? = inconclusive; . = no result shown; [ ] = another dose, or the depositor's remark. Sampled rows, rich in hits. Any-hit rate of the full collection: about 2.4%. The call rests on the fitted dose curve; in most records, active means well fitted curve in the direction sought with a large enough effect; inconclusive means small, poorly fitted or top-dose-only effect, or another doubt; inactive means no such curve, though single readings can be large; an effect the other way counts as inactive or inconclusive. Potency means the concentration at half of the fitted maximal effect.

SMILES | Mito fusion act | FUS yeast rescue | aSyn rescue | TDP-43 yeast inh | Abeta yeast res | AT treatment
O=C(Nc1cc(Cl)ccc1-n1cncn1)c1ccc([N+](=O)[O-])o1 | 13% | i | -28% | 14µM* | i | 5%
C#CCSc1nncn1C(=O)/C=C/c1ccccc1 | 1% | i | 13µM* | -16% | i | -6%
CCOc1ccccc1NC(=O)CSc1nnc(-c2ccco2)o1 | -1% | i | 0% | 13µM* | i | 2%
O=C(Nc1ccc(C(=O)N2CCN(c3ccccc3F)CC2)cc1)c1nsc2ccccc12 | . | i | . | ? | i | .
Nc1cccc(Oc2ccc([N+](=O)[O-])cc2)c1 | -1% | i | 8% | ? | i | -2%
S=C(NCc1ccccn1)Nc1ccc(Cl)cc1Cl | -8% | i | -16% | 11µM* | i | 6%
O=C(N[C@H](Cc1ccc(Cl)cc1)C(=O)O)OCC1c2ccccc2-c2ccccc21 | 2% | i | 1% | -14% | i | 6%
Cc1ccnc(Nc2nc(-c3ccc(O)cc3)cs2)c1 | -4% | i | -16% | 13µM* | i | 10%
CC(=O)c1cccc(NC(c2ccc(F)cc2)c2nnc(-c3ccccc3)o2)c1 (stereo not drawn) | . | ? | . | 0% | i | .
COc1cc2ccccc2cc1C(=O)N1CCN(c2nc3c(F)cccc3s2)CC1 | . | i | . | 11µM* | i | .
COc1ccc(NC(=O)c2cc(-c3cc(Cl)ccc3OC)n[nH]2)cc1OC | . | i | -2% | 0% | i | .
Cc1ccc(S(=O)(=O)N2C=C(c3ccccc3)c3ccccc3-c3ccccc32)cc1 | . | i | . | . | . | .
CC(C)c1ccc(NC(=O)COc2ccccc2)cc1 | -4% | i | -7% | 10µM* | i | 12%
COC(=O)CNC(c1ccccc1)c1cc(Br)ccc1NC(=O)CCN1CCOCC1 (stereo not drawn) | ? | ? | 7% | ? | i | 14%
COc1ccc2oc(C)c(C(=O)c3ccc([N+](=O)[O-])cc3)c2c1 | 28% | . | 8% | 22µM* | i | -2%
Cc1cccc(C)c1-n1nnnc1C1c2ccccc2C(=O)N1CCc1ccccc1F (stereo not drawn) | . | i | 8% | 35µM* | i | .
O=[N+]([O-])c1ccccc1S(=O)(=O)N1CCC(c2cn3ccccc3n2)CC1 | . | i | . | . | . | .
CCC(=O)N1CCc2cc(CNS(=O)(=O)c3ccc(NC(=O)CC(C)C)cc3)ccc21 | . | i | . | ? | i | .
CN(C)c1ccc(C(=O)Oc2cc(O/N=[N+](\[O-])N(C)C)c([N+](=O)[O-])cc2[N+](=O)[O-])cc1 | . | . | -73% | . | . | .
CC1(C)NC(=O)N(CCCOc2ccc(Br)cc2Cl)C1=O | 3% | ? | -4% | 5% | i | -1%
c1ccc2sc(NCC3CCCO3)nc2c1 (stereo not drawn) | -3% | i | -3% | 3%[0.397 µM] | i | 7%
COc1ccc(/C=C\c2onc(C)c2S(=O)(=O)N2CCC(C(=O)Nc3cccc(C)c3C)CC2)cc1 | . | i | . | 14% | i | .
CC(=O)Nn1cnc2c(c1=O)C1(CCCC1)Cc1ccccc1-2 | 3% | i | -1% | 2% | i | -11%
COc1ccc(C(=O)/C=C/c2ccccc2)c(O)c1 | -3% | i | -1% | ? | i | ?
CCOC(=O)c1sc2nc(CC(=O)OC)nc(NCc3ccco3)c2c1C | 11% | . | 4% | 20% | i | 9%
SMILES | Mito fusion act | FUS yeast rescue | aSyn rescue | TDP-43 yeast inh | Abeta yeast res | AT treatment
Cc1nc(CS(=O)(=O)c2ccccc2)cc(Sc2ccccc2Cl)n1 | 10% | i | 11% | 32µM* | i[9.22 µM] | -5%
Cc1nn(C)cc1CN(C)C(=O)CC12CC3CC(CC(C3)C1)C2 | 10% | . | -1% | 22µM* | i | -7%
O=C(COC(=O)CCCOc1ccc(Cl)cc1Cl)NCc1ccc(F)cc1 | -1% | i | 5% | 16µM* | ? | 0%
COc1ccc(C2=CC(c3ccc(OC)c(OC)c3)NC(=S)N2)cc1 (stereo not drawn) | -7% | i | 4% | 4% | ? | -15%
O=C(/C=C/c1ccc(F)cc1)Nc1nc2n(n1)C(c1ccc(Cl)cc1)C=C(c1ccccc1)N2 (stereo not drawn) | . | i | . | 23%[9.22 µM] | i | .
O=C1C=C(c2cc(F)ccc2F)C[C@@H](c2ccc(F)cc2)C1 | ? | i | 10% | 22µM* | i | 3%
COc1ccc(N2CCN(c3nc(-c4cccs4)nc4ccccc34)CC2)cc1 | -2% | ? | -9% | 13µM* | i | -3%
Cc1ccc2c(c1)C(CS(=O)(=O)NC1CCCC1)NC2 (stereo not drawn) | . | i | . | . | . | .
COc1cccc(C2CC(c3ccccc3)n3ncnc3N2)c1 (stereo not drawn) | 4% | i | -7% | -1% | i | 7%
Cn1c(=O)n(CCc2ccccc2)c(=O)c2c1nc1n2CCCN1CCc1ccccc1 | ? | i | 1% | 13µM* | i | 2%
CC(C)NC(=O)C(c1ccccc1)N1Cc2ccccc2C1=O (stereo not drawn) | . | i | . | 30% | i | .
CCOC(=O)C(=CNNc1ccccc1)C(=O)OCC | -2% | i | ? | 13µM* | i | 6%
CCOC(=O)N1CCN(C(=O)C[C@@H]2C[C@@]3(C(=O)OCC)CCC=C3N(Cc3cccc4ccccc34)C2=O)CC1 | . | i | 17% | 16µM* | i | .
Fc1cccc(Cl)c1CSc1nnc(CNc2ccccc2)o1 | 22% | i | ? | 18µM* | i | 2%
CN(C)S(=O)(=O)c1cccc(NC(=O)c2ccc3nccnc3c2)c1 | 16% | i | 1% | 29% | i | 16µM*
CNc1nc(N)c([N+](=O)[O-])c(Nc2ccccc2OC)n1 | -64% | i | 13% | 2.5µM* | i | -12%
COc1ccc(C2CC(c3cccs3)=NN2C(=O)CSC2=NCCS2)cc1 (stereo not drawn) | -1% | 35µM* | 9% | 29% | i | 9%
COc1cccc(-c2nc(NCC3CCCO3)c3ccccc3n2)c1O (stereo not drawn) | -3% | i | 3% | ? | i | -3%
C=CCNC(=S)N1CCN(c2ccccc2Cl)CC1 | -29% | i | -15% | 23% | ? | 17%
